# ChEMBL document CHEMBL3988442, “University of Dundee, Small-Polar-MMV Screening Library” (2021)
# About 13,000 (27%) of roughly 48,000 compounds showed an effect of 50% or more. The list shows a part of the results.
# System: Wolbachia pipientis
# Assay: Anti-Wolbachia Cell-Based Screen
# Assay type: functional
# Design: scale not given: in the data most compounds retested in dose-response had high values
# Settings: 5 µM
row,Compound,Percent Effect [%]
1,Cc1nc(CNC(=O)NCC(F)(F)F)oc1C,5.267
2,O=C(NC1CC1)[C@@H]1CN(Cc2ccc3c(c2)OCO3)C[C@H]2OCC[C@H]21.O=C(O)C(F)(F)F,-3.513
3,CCN1CCC(CNS(=O)(=O)N2CCc3ccccc3C2)C1 (centres undefined),5.13
4,COc1ccc(CN2CC[C@H]3CO[C@H](CNC(=O)N(C)C)[C@H]3C2)cc1.O=C(O)C(F)(F)F,-1.403
5,CC(C)Oc1cccc(C(O)CNC(=O)Nc2cccs2)c1 (centres undefined),-15.38
6,CCOCc1cnc2n1CCN(C(=O)c1cccc3c1OCCO3)C2C (centres undefined),83.71
7,COc1ccccc1-n1cc(C(=O)NCCCn2ccnn2)cn1,105.8
8,CCOC(=O)COC1CCN(C(C)=O)CC(=O)N(C)c2ccccc21 (centres undefined),107.2
9,CCC[C@@H]1CN(Cc2cc3c(cc2OC)OCCO3)C[C@H]1C(=O)O,-0.5486
10,CC(C)CN1C(=O)C2(CCN(Cc3ccsc3)C2)c2ccccc21.O=C(O)C(F)(F)F (centres undefined),118.8
11,c1cnnc(NCC2CN(Cc3cccc4c3OCCO4)CCO2)c1 (centres undefined),4.711
12,CC(=O)c1ccc(N2CCCC(CO)(Cc3ccccc3F)C2)nc1 (centres undefined),-130
13,Cc1ccc(Cc2sc(NC(=O)C(C)S(C)(=O)=O)nc2C)cc1 (centres undefined),-9.615
14,Cc1cc(N2CCOC(C(F)(F)F)C2)nc(-c2ccccc2)n1 (centres undefined),4.501
15,CC1CN(C)c2ccccc2CN1C(=O)c1ccncc1F (centres undefined),-16.77
16,CC(C)(C)CN1CCCC(O)(CN2CCc3[nH]ncc3C2)C1=O (centres undefined),-1.805
17,CC(C)C(=O)NCc1cc(Br)ccc1F,-9.372
18,COCCN(C)C(=O)Nc1ccc(C(=O)NCCC(=O)OC)cc1,9.449
19,O=C(CCn1cncn1)NCC(c1ccco1)N1CCCC1 (centres undefined),144.5
20,O=C(O)C(F)(F)F.O=C(O)C(F)(F)F.c1ccc(CN2CCc3ncnc(-c4ccncc4)c3CC2)nc1,-25.56

row,Compound,Percent Effect [%]
1,Cc1ccc(N2CC3(COCCN(Cc4cccnc4)C3)OCC2=O)s1.O=C(O)C(F)(F)F.O=C(O)C(F)(F)F (centres undefined),6.598
2,CC(=O)NCC(=O)N1CCN(Cc2ccncc2)c2ncccc2C1,-10.24
3,NC(=O)C1CCN(S(=O)(=O)c2cnn(-c3ccccc3)c2)CC1,-7.83
4,COCC1CN(C(=O)c2cccs2)Cc2nccn2C1 (centres undefined),-51.2
5,Cc1cccc(N2CCOCC3(C2)CN(c2cccnc2)C(=O)CO3)n1 (centres undefined),106.1
6,COc1ccccc1C1(CNc2ccnc(C(=O)N(C)C)c2)CC1,15.85
7,c1cnn(CCNCc2csc(-c3ccsc3)n2)c1,8.023
8,COc1nc2c(cc1C(=O)NCCc1nc3ccccc3s1)CCC2,-9.25
9,CNC(=O)[C@H]1C[C@@H]2CN(C(=O)c3ccncc3)C[C@@H]2N1S(C)(=O)=O.O=C(O)C(F)(F)F,89.45
10,Cc1ccc(=O)n(CC2(O)CCN(Cc3ccoc3)CC2)n1,91.7
11,Cn1ccc2c(-c3nccc(N)n3)ccnc21,-30.17
12,COc1c(CNCc2cccnc2N2CCCCC2)c(C)nn1C,105.9
13,N#CCCN(C(=O)CN1CCCC1c1ccsc1)c1ccccc1F (centres undefined),-4.506
14,Cc1ccc(CN2CCc3c(C(=O)N(C)C)n[nH]c3C2)o1,-11.98
15,Cc1cn(CC(=O)NC2CCN(C(C)C)CC2)c2ccccc12,-15.19
16,CC(C)COCC(NC(=O)Cc1ccn[nH]1)c1ccco1 (centres undefined),-5.318
17,CCCNC(=O)CC1OCCc2ccsc21 (centres undefined),-18.02
18,COc1ccc(C(=O)NC2CC2)c(OC2CCN(CC3CC3)CC2)c1,4.837
19,NC(=O)C1(CCCc2ccccn2)CCCN(Cc2ccncc2)C1 (centres undefined),119.7
